Bioassay records (PubChem BioAssay)
phage Ecoli inh: E. coli growth loss with phage present; growth absorbance; inhibition, % at 11.9 µM; actives 0.26% (n = 360,000); in the data active = inhibition above about 11%
AddAB inh: less growth of phage-infected E. coli with AddAB; E. coli expressing H. pylori AddAB, absorbance growth; inhibition, % at 11.9 µM; actives 0.29% (n = 330,000); AID 435030; in the data active = inhibition above about 12%;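 also: 0% = vehicle wells of infected cells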
AI-2 QS mod: Vibrio harveyi AI-2 quorum sensing modulation; Vibrio harveyi JMH597 AI-2 luminescence/OD600 ratio, 9 h; stronger effect = lower value; strain lacks LuxN and CqsS sensors; 0 = neutral-control median; activity change, % at 7.5 µM; actives 0.4% (n = 300,000); in the data active = activity change below about -75%, passing the limit was not always enough;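 also: luminescence divided by OD600 gain over 9 h not by final OD600 alone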
Tat transport: E. coli Tat transport inhibition. actives 0.036% (n = 340,000). AID 488895. inhibition, % at 10 µM. E. coli MC4100 TorA-mCherry Tat export, fluorescence;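 active = mean replicate inhibition at least 50% and at least half of replicates individually reaching 50%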;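 also: exported cargo escapes ClpAP degradation while cytoplasmic cargo is degraded and loses fluorescence; 0% = median of neutral control wells and 100% = median of NaSCN control wells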
E coli growth-1: counter-screen for AddAB inhibitors: E. coli growth inhibition; E. coli V3065 growth, OD600 absorbance, 18 h; inhibition, % at 11.9 µM; actives 0.27% (n = 330,000); AID 449728;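 active = inhibition above the campaign's mean inhibition across all tested compounds plus 3 SD, cut at about 9.9% in these data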;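 also: uninfected addAB+ strain grown without phage in ampicillin broth; 0% = DMSO wells and 100% = ciprofloxacin 0.95 µg/ml wells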
E coli growth-2: inhibitors of Escherichia coli growth; AID 1053175; OD600, 23 h; stronger effect = lower value; actives 0.21% (n = 330,000); OD600 absorbance (test concentration not listed);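 active = OD600 absorbance below the run mean of sample wells minus 3.6 SD, in any replicate, cut at about 0.56 in these data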
* hit, by the source's call; . = no result given. Compounds with a hit are over-represented: about 0.79% of the library has one in this group of screens.

SMILES	phage Ecoli inh	AddAB inh	AI-2 QS mod	Tat transport	E coli growth-1	E coli growth-2
O=C(NN=C/C=C/c1ccccc1)c1cccs1	.	.	.	.	.	0.61
CCn1cc(C(=O)N[C@H](C(=O)NCCCOC)C(C)C)c(=O)c2cc3c(cc21)OCO3	0	2	15	-4	-3	0.66
CC1OC(OC2CC[C@@]3(C)C(CC[C@]4(C)C3C=C[C@]35OC[C@@]6(CCC(C)(C)CC63)C(O)C[C@]54C)[C@]2(C)CO)C(O)C(OC2OC(CO)C(O)C(O)C2O)C1O (some centres not stated)	.	.	.	.	.	0.67
C=CCn1c(SCC(=O)NC2CCCC2)nnc1-c1ccccn1	1	2	14	-3	0	0.67
O=C(O)c1ccc(NCc2ccc3c(c2)OCO3)cc1	2	0	-92*	-1	-1	0.75
CN(C)S(=O)(=O)c1ccc(NC(=S)NC(=O)C2CCC2)cc1	-2	-1	-76*	6	0	0.68
CCOC(=O)N/N=C/c1ccc(C)o1	2	1	21	11	-1	.
COCCCNC(=O)CSc1ccsc1[N+](=O)[O-]	6	12	14	-3	11*	0.69
COc1ccc2[nH]c3c(=O)n(N=Cc4ccc(OC)c(CN5CCCC5)c4)c(C)nc3c2c1	.	.	.	.	.	0.71
CCN1C(=CC(=O)c2ccco2)Sc2ccccc21	.	.	.	.	.	0.67
CC(=CC(=O)OCCCCCCCCC(=O)O)CC1OCC(CC2OC2C(C)C(C)O)C(O)C1O (configuration not stated)	.	.	.	.	.	0.12*
CCOC(=O)CN1C(=O)NC(c2cccs2)C(C(C)=O)=C1C (configuration not stated)	.	.	.	.	.	0.67
CN1CC2C(c3ccc(Cl)nc3)C3(c4ccc(C#N)cc4)CC2(C3)C1c1ccccc1 (configuration not stated)	.	.	.	.	.	0.69
Cc1noc(C)c1NC(=O)N(C)CC1Oc2ccc(NC(=O)CCN3CCOCC3)cc2C(=O)N(C(C)CO)CC1C (configuration not stated)	.	.	.	.	.	0.67
Nc1nc(Cl)nc2c1ncn2C1OC(CO)C(O)C1O (configuration not stated)	4	.	.	.	.	0.67
COc1cc(-c2cc(=O)c3c(O)c(OC)c(OC)c(O)c3o2)ccc1O	7	9	19	11	3	0.75
O=C1COc2ccc(N3C(=O)C=CC3=O)cc2N1	.	4	-81*	.	0	.
CCC(=O)N1CCN(c2ccc(Cl)cc2NC(=O)c2ccc([N+](=O)[O-])o2)CC1	2	3	3	1	3	0.72
O=S(=O)(Nc1nccs1)c1ccc(Br)cc1	4	4	23	-4	1	0.64
Cc1cc(=O)[nH]c(SCC(=O)Nc2ccc(Br)cc2)c1C#N	8	10	25	-9	8	0.51*
Cc1cccc(NC(=O)c2ccccc2O)c1C	6	4	6	1	2	0.62
CC1=NN(C(N)=S)C(=O)C1N=Nc1ccc(C)c(Br)c1 (configuration not stated)	3	7	8	-18	13*	0.62
CCCCCCCC[n+]1cccc2c3ccccc3ccc21	7	3	29	9	2	0.48*
O=S1(=O)CC=C(CSC(=S)NC2CCS(=O)(=O)C2)C1 (configuration not stated)	3	2	-83*	-57	-3	0.56
O=C(NN=Cc1ccc(Cl)cc1Cl)c1ccc(-n2cnnn2)cc1	.	.	.	.	.	0.74
SMILES	phage Ecoli inh	AddAB inh	AI-2 QS mod	Tat transport	E coli growth-1	E coli growth-2
COc1ccccc1C=NN1C(=O)c2cccc3cccc(c23)C1=O	.	.	.	.	.	0.7
COc1ccc(C2=CC(=O)CC(c3ccc(OC)c(OC)c3)C2)cc1 (configuration not stated)	.	.	.	.	.	0.68
CCN1/C(=C/c2ccc3cc(C)ccc3[n+]2CC)Sc2ccc3sccc3c21	.	-1	36	-7	-3	0.33*
Cc1ccc(NC(=O)CN2C(=O)NC3(CCc4ccccc43)C2=O)cc1 (configuration not stated)	2	-1	-90*	-2	1	0.71
Cc1ccc(OCc2cc(C(=O)NCCc3cccnc3)no2)cc1C	1	1	-84*	7	-1	0.66
CC(C)c1ccc(NS(=O)(=O)c2ccc3c(c2)NC(=O)CO3)cc1	0	4	-85*	6	-1	0.69
CC(O)COc1ccc(C(=NO)c2ccccc2)cc1 (configuration not stated)	.	.	.	.	.	0.64
Cc1cc(C(=O)OCC(=O)Nc2cccc(S(=O)(=O)N(C)C)c2)c(C)o1	4	2	-89*	6	0	0.69
CC[n+]1c(/C=C/c2ccc(N(C)C)cc2)ccc2ccccc21	4	4	-10	-370	2	0.47*
COC(=O)C1=C(C(=O)OC)C2N(C)c3ccccc3[C@@]23CC(C(=O)OC)N(C(=O)C2CCC2)C3=N1 (some centres not stated)	.	.	.	.	.	0.68
CC(=NNS(=O)(=O)c1cccc([N+](=O)[O-])c1)c1ccncc1	.	.	.	.	.	0.71
O=C(CNc1ccc2ccccc2c1)N/N=C/c1ccc([N+](=O)[O-])o1	2	2	-92*	0	1	.
CCN1/C(=C/c2ccc3cccc(C)c3[n+]2CC)Sc2ccccc21	6	9	99	1	5	0.46*
Cc1ccccc1CNC(=O)c1ccccc1C	1	2	15	-5	2	0.68
Cc1ccc(NC(=O)OCc2cccs2)cc1	.	2	-90*	.	-1	.
CN(C)S(=O)(=O)c1ccc(C(O)=C2C(=O)C(=O)N(Cc3cccnc3)C2c2ccco2)cc1 (configuration not stated)	.	.	.	.	.	0.73
CC(C)(C)OC(=O)NC(CO)c1cn(C(Cc2cc3ccccc3[nH]2)C(=O)N2CCN(C(=O)OC(C)(C)C)CC2)nn1 (configuration not stated)	.	.	.	.	.	0.72
O=C(NCc1ccc(F)cc1)c1nc(-c2cccs2)no1	3	2	-76*	-7	1	0.71
CCOC(=O)NN=Cc1ccc([N+](=O)[O-])o1	.	.	.	.	.	0.45*
Cc1ccc(SCCn2nc(C(=O)O)c3ccccc3c2=O)cc1	1	5	-62	13	2	0.74
CCN1C(=O)/C(=C\N(C)C)SC1=NS(=O)(=O)c1ccccc1	.	.	.	.	.	0.68
CS(=O)(=O)c1ccc(C(O)C(CO)NC(=O)C(Cl)Cl)cc1 (configuration not stated)	.	.	.	.	.	0.38*
CCOC(=O)C1C2COc3ccc(Cl)cc3C2N2C(=O)CN(Cc3ccc(OC)cc3)C(=O)[C@@]12C (some centres not stated)	.	.	.	.	.	0.67
O=c1c2cc(Cl)ccc2nc(-c2ccccc2)n1O	-2	-1	-31	-4	-4	0.7
COc1ccc(NC(=O)CNc2cccc(C#N)c2)cc1Cl	-1	2	-80*	-6	1	0.73
Cc1cccc(CC2SC(=NN=Cc3ccco3)N(c3ccccc3)C2=O)c1 (configuration not stated)	.	.	.	.	.	0.75
C=CCN1C(=O)[C@@H]2Cc3c([nH]c4ccccc34)C(c3cc(OC)c(OC)c(OC)c3)N2C1=S (some centres not stated)	6	-1	-1	-6	-2	0.69
COc1ccc(CC(=O)O/N=C(\N)c2ccccn2)cc1OC	2	.	13	-1	.	0.67
